This is a sample that favours compounds with a hit; in the whole collection about 11% have one here.
WT yeast gro inh: growth inhibition of WT yeast, mitochondrial fusion screen | mitochondrial fusion phenotypic screen, WT strain | inhibition, % at 10 µM | hit rate 2.1% among 190,000 | AID 1362; in the data active means inhibition above about 58%; tested in S. cerevisiae
Autophagy HCS: alters autophagy in cells | MEF GFP-LC3 puncta imaging; test concentration mostly 10 µM | calls only at 10 µM (by protocol) | AID 463193 | hit rate 0.98% among 190,000;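 active means percentage of spot-positive cells more than 3 SD above its plate mean, without a fluorescence outlier flag or 80% toxicity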;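 further: spot-positive cell cutoff set from DMSO-treated cells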
Ins promoter up: MIN6 insulin promoter up-regulation. AID 1625. hit rate 0.3% among 190,000. MIN6 insulin promoter-GFP reporter, high-content imaging; stronger effect = higher value. z-score at 5 µM;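 active means z-score above 3 at 5 µM with at least 500 cells counted in the well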
INS promoter inh: TRM-6 insulin promoter activity inhibition | hit rate 0.9% among 130,000 | TRM-6 cells (human fetal islet line), insulin promoter-eGFP reporter, imaging; reporter expression induced with tamoxifen | inhibition, % at 2 µM;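 active means inhibition above the mean plus 3 SD, with well images judged a real hit on visual review, cut at about 60% in these data, passing the limit was not always enough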
L major viab: reduces viability of Leishmania major promastigotes; resazurin fluorescence viability; hit rate 9% among 200,000; AID 1063; inhibition, % at 10 µM; in the data active means inhibition above about 50%;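 further: promastigotes grown with compound for 44 hours at 28 °C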
Active calls of the source: *; i = inactive; u = inconclusive; x = no result shown; + = active, no number.

SMILES	WT yeast gro inh	Autophagy HCS	Ins promoter up	INS promoter inh	L major viab
CCC(C)(C)NC(=O)C(c1ccc(F)cc1)N(Cc1cccs1)C(=O)c1cnccn1 (stereo unspecified)	-1	i	-0.23	x	-6
COc1cc2c(cc1OC)CN(C(=O)CSc1nnc(C)s1)CC2	-8	i	1.4	-262	-2
O=C(c1ccc(Cl)cc1)N1CCC(O)(CSc2ccc(Cl)cc2Cl)CC1	71*	i	0.22	x	5
Cc1ccc(N(CCCCN2C(=O)c3ccccc3C2=O)C(=O)c2cccc([N+](=O)[O-])c2)cc1	3	i	-1.1	-39	-4
CC1(C)CSC(=NCCc2ccccc2)N1C(=O)c1ccc(C#N)cc1	11	i	-0.86	22	92*
O=S(=O)(c1cccc(F)c1)N1CCN(C(=S)NCc2ccccc2)CC1	2	i	1.3	-59	13
O=C(/C=C/c1ccc(Br)cc1)c1ccco1	11	i	x	18	89*
CCN(CC)c1nc(=S)nc(NC(C)(C)C)[nH]1	37	i	0.06	x	95*
CC(C)Cn1c(SCC(=O)N2CCc3ccccc3C2)nc2cc(Cl)ccc2c1=O	14	i	u	-7	91*
COc1ccc(N2C(=O)/C(=C/c3cccs3)NC2=S)cc1	10	i	-0.13	6	-6
CC(c1ccccc1)N(CC(=O)NC1CCCCC1)S(=O)(=O)c1cccc(C(F)(F)F)c1 (stereo unspecified)	69*	i	-0.5	0	37
O=C(O)Cc1ccc(S(=O)(=O)Nc2ccccc2C(=O)O)cc1	6	i	x	x	0
CCN(CC(=O)Nc1ccc(N2CCOCC2)cc1)C(=O)COc1ccccc1OC	5	i	-0.22	-24	-3
CCCCNC(=O)c1cc2c(=O)n3cccc(C)c3nc2n(CCN2CCOCC2)c1=N	3	i	-0.65	-16	12
O=C1NC(=O)C2(COC(c3cccnc3)OC2)S1 (stereo unspecified)	-23	i	-0.03	23	-7
COc1ccc(C(CNC(=O)Cc2c(F)cccc2Cl)N2CCCCC2)cc1 (stereo unspecified)	-6	i	-0.62	-14	-2
O=C(Nc1nc(-c2ccccn2)cs1)c1cc(Cl)ccc1[N+](=O)[O-]	70*	i	0.21	x	100*
O=C(COC(=O)c1cccnc1Cl)NCc1cccs1	-19	i	0.88	x	0
CC(Sc1nc(N2CCOCC2)nc(N2CCOCC2)n1)C(=O)Nc1ccccc1 (stereo unspecified)	6	i	-0.85	29	10
COc1ccc(-n2ncc(S(=O)(=O)c3ccccc3)c2-c2ccc(Cl)cc2)cc1	53	i	0.91	-37	99*
CCOC(=O)c1oc2ccccc2c1NC(=O)CN1CCOCC1	6	i	-0.49	-14	7
CN(C)c1ccc(C(C#N)c2ccccc2)nn1 (stereo unspecified)	-21	i	0.43	x	-9
COc1ccc(CCn2c(-n3nc(C)cc3C)nc3c2c(=O)[nH]c(=O)n3C)cc1	x	+	x	5	-2
COc1ccc(-c2nnn(CC(=O)N(Cc3cccs3)C(C)C(=O)NCCC(C)C)n2)cc1OC (stereo unspecified)	-16	i	-1.8	0	9
COc1ccc(Cn2c(S(=O)(=O)CC(N)=O)nc3ccccc32)cc1[N+](=O)[O-]	0	i	2.5	x	4
SMILES	WT yeast gro inh	Autophagy HCS	Ins promoter up	INS promoter inh	L major viab
COC(=O)CC1C(=O)NCCN1C(=O)CSc1nc2ccc([N+](=O)[O-])cc2s1 (stereo unspecified)	-11	i	-0.09	x	14
CC(C)c1ccc(C2C(C#N)=C(N)N3C(=C2C#N)Sc2ccccc23)cc1 (stereo unspecified)	0	+	0.92	5	9
O=C(Nc1ccc2oc(-c3ccc(Cl)c(Cl)c3)nc2c1)c1ncn[nH]1	-11	i	1.8	-10	-1
CC1CN(C2CCN(S(=O)(=O)Cc3ccccc3)CC2)CC(C)O1 (stereo unspecified)	-2	i	x	x	91*
COc1ccc(C(=O)CC(Nc2ccc([N+](=O)[O-])cc2)c2ccc(OC)cc2)cc1 (stereo unspecified)	6	i	0.04	17	82*
CC(C)(C)N/N=C1\CC(c2ccccc2)Oc2ccccc21 (stereo unspecified)	62*	i	0.28	0	5
Cc1ccc(CC(=O)c2ccc(Cl)cc2)cc1	x	x	0.22	x	x
CCS(=O)(=O)n1nc(-c2ccc(Cl)cc2)nc1SC	-6	i	0.45	72*	-4
COc1ccc(/C(O)=C/c2nc3ccc(C(=O)NCCc4cccc(C)c4)cc3[nH]c2=O)cc1OC	13	i	x	-107	1
Cc1ccccc1OCCN1C(=O)C(=O)c2cccc(C)c21	-10	i	-0.36	x	-1
Cc1ccccc1-c1nnc(-c2ccc(Cl)cc2)o1	15	i	3.5*	-55	-4
N/C(=N\OC(=O)C1CCCCC1)c1cccc([N+](=O)[O-])c1	-16	i	3*	23	-6
CC1(CC(=O)N/N=C/c2cc3c(cc2Br)OCO3)OCCO1	0	i	-0.68	44	-9
COc1ccccc1C(=O)Nc1ccc(S(=O)(=O)N2CCc3ccccc32)cc1	-16	i	-0.87	26	80*
CCN1CCCC1CNC(=O)c1ccc(Sc2ccccc2Cl)c([N+](=O)[O-])c1 (stereo unspecified)	37	i	x	29	100*
COc1cc2c(cc1OC)-c1c(OC)c(OC)cc3ccnc(c13)C2=O	14	i	-2.4	9	63*
O=C(Cn1nnc(-c2ccccc2Cl)n1)N/N=C/c1ccc(-c2cccc(Cl)c2)o1	12	i	-0.04	36	-5
COc1ccc(C(C[N+](=O)[O-])c2c(-c3ccccc3)cc3ccccn23)cc1 (stereo unspecified)	13	i	x	57	100*
CCOc1ccc(C(=O)NC(=S)Nc2ccccc2OC)cc1[N+](=O)[O-]	5	i	0.1	43	-1
Cc1n[nH]c(=S)n1/N=C/c1ccc(OCc2ccc(Cl)cc2)cc1	24	i	-0.28	0	4
N#Cc1c(-c2ccc(Br)cc2)cc(-c2cccnc2)nc1N	-10	i	-0.19	25	4
Cc1cc(C)nc(N2CCCC(C(=O)NCCc3ccc(F)cc3)C2)n1 (stereo unspecified)	10	i	0.15	86*	1
O=C(c1cnc(-c2ccccc2)s1)c1ccc(Cl)cc1Cl	64*	i	x	-20	-2
C=C(C)Cn1c(=O)c(NC(=O)c2ccccc2)c2n(c1=S)CCC2	-1	i	-0.54	-4	-1
CCNCc1cc(Cl)c(OCc2ccccc2)c(OCC)c1	12	i	-0.56	x	100*
SMILES	WT yeast gro inh	Autophagy HCS	Ins promoter up	INS promoter inh	L major viab
COc1cc(NC(=O)C2CCCO2)c(OC)cc1Cl (stereo unspecified)	-8	i	x	-55	-5
Cn1c2ccccc2c(=O)c2c(=O)n(C3CCCCCC3)c(C3CCCCC3)nc21	33	i	-0.48	x	74*
COc1cccc(CC(Cc2nc3ccccc3[nH]2)c2nc3ccccc3[nH]2)c1 (stereo unspecified)	-3	i	0.85	-179	69*
COC(=O)CCCNC(=O)c1ccccn1	-1	i	-0.77	-67	-5
COc1ccc(CNC(=O)/C(C#N)=C2\N=C(NC(=O)c3cccs3)c3ccccc32)cc1	5	i	0.01	-29	0
O=C1C2CC=CCC2C(=O)N1c1n[nH]c(CCc2ccccc2)n1 (stereo unspecified)	12	i	-0.04	22	-5
Cc1oc2c(c1C(=O)c1ccccc1)C(=O)C(=O)c1ccccc1-2	84	i	0.55	-69	100*

Screens as filed in PubChem BioAssay.
